For 13 compounds, growth results are on record in PubChem BioAssay (NCI).

Where “and” joins values, the source holds several entries; their conditions need not be identical. Equal entries are not always repeated. This is part of a sample that, as a whole, favours compounds with a hit. Of some 83,000 tested, about 20% had one in any assay.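 Values shown are percent growth following 48 h exposure of cells in 96-well plates to a single concentration of compound; below 10 was considered active.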 Calls of active or inactive are those of the source.

Some test systems named below: SR leukemia; RPMI-8226 leukemia; OVCAR-8 ovarian; OVCAR-5 ovarian; OVCAR-4 ovarian; SK-OV-3 ovarian; IGROV1 ovarian; OVCAR-3 ovarian; HS 578T breast; NCI/ADR-RES ovarian.
What all share (assay): NCI-60 one-dose screen, 48 h (100 = growth as untreated, 0 = no growth, -100 = all killed)
Details in all cases: 10 µM unless noted

As to `Cc1ccc(NC(=O)Nc2nc3ccc([N+](=O)[O-])cc3s2)cc1`, the growth was 20.3% (inactive) in the experiment on SR leukemia; 2.09% (active) in the experiment with RPMI-8226 leukemia; 12.8% (inactive) in the experiment on OVCAR-8 ovarian; 10.3% (inactive) in the experiment with OVCAR-5 ovarian; -6.09% (active) in the experiment on OVCAR-4 ovarian; -12.4% (active) in the experiment with SK-OV-3 ovarian. The growth in the experiment on IGROV1 ovarian was 16.8% (inactive); in the experiment on OVCAR-3 ovarian it was -0.465% (active); in the experiment with HS 578T breast it was 15.2% (inactive); in the experiment on NCI/ADR-RES ovarian it was 2.65% (active).
With `CN1c2ccccc2Sc2cc(/C=N/Nc3ccnc4cc(Cl)ccc34)ccc21`, the growth was -1.36% (active) with SR leukemia; 46.3% (inactive) in the experiment with RPMI-8226 leukemia; 60.5% (inactive) with OVCAR-8 ovarian; 106% (inactive) in the experiment with OVCAR-5 ovarian; 94% (inactive) with OVCAR-4 ovarian; 102% (inactive) in the experiment on SK-OV-3 ovarian. The growth was 104% (inactive) in the experiment with IGROV1 ovarian, 90.8% (inactive) with OVCAR-3 ovarian, 105% (inactive) in the experiment with HS 578T breast and 12.6% (inactive) in the experiment with NCI/ADR-RES ovarian.
With `O=C(CSc1nc2ccccc2c(=O)n1-c1ccc(Cl)cc1)N/N=C/c1ccc(Oc2ccc(Cl)cc2)cc1`, the growth with SR leukemia was 32.9% (inactive); with RPMI-8226 leukemia it was 24.7% (inactive); with OVCAR-8 ovarian, 13.4% (inactive); with OVCAR-5 ovarian it was 70.6% (inactive); in the experiment with OVCAR-4 ovarian it was 1.7% (active); in the experiment with SK-OV-3 ovarian it was 33.8% (inactive). Also, the growth with IGROV1 ovarian was 20.6% (inactive); in the experiment with OVCAR-3 ovarian it was 87.3% (inactive); in the experiment on HS 578T breast, 21.4% (inactive); in the experiment with NCI/ADR-RES ovarian it was 15.7% (inactive).
For `C=C(C)[C@@H]1CC[C@]2(C(=O)O)CC[C@]3(C)[C@H](CC[C@@H]4[C@@]5(C)C/C(=C/c6ccccn6)C(=O)C(C)(C)[C@@H]5CC[C@]43C)[C@@H]12`, the growth in the experiment with SR leukemia is 29.1% (inactive); with RPMI-8226 leukemia, 13% (inactive); in the experiment with OVCAR-8 ovarian it was 32% (inactive); in the experiment on OVCAR-5 ovarian, 82.4% (inactive); with OVCAR-4 ovarian it was 36.2% (inactive); in the experiment with SK-OV-3 ovarian, 70.4% (inactive). Moreover, the growth in the experiment with IGROV1 ovarian is 51.6% (inactive); with OVCAR-3 ovarian, 40.8% (inactive); with HS 578T breast, 63.6% (inactive); with NCI/ADR-RES ovarian, 37.4% (inactive).
For the compound `Cc1ccc2c(n1)C(=O)C(Cl)=C(Nc1cccc(C(=O)OC(C)(C)C)c1)C2=O`, the growth was 5.81% (active) in the experiment on SR leukemia; 28% (inactive) in the experiment with RPMI-8226 leukemia; 87.3% (inactive) in the experiment with OVCAR-8 ovarian; 130% (inactive) with OVCAR-5 ovarian; 65.7% (inactive) in the experiment on OVCAR-4 ovarian; 97.2% (inactive) in the experiment on SK-OV-3 ovarian. Besides, the growth is 88.2% (inactive) in the experiment on IGROV1 ovarian, 37.5% (inactive) in the experiment with OVCAR-3 ovarian, 102% (inactive) in the experiment on HS 578T breast and 93.9% (inactive) in the experiment on NCI/ADR-RES ovarian.
For `CCCCCCCCCC(=O)NC(C)(C)C(=O)N1CCC[C@H]1C(=O)N[C@@H](CC(C)C)C(=O)N[C@@](C)(CC)C(=O)N[C@@H](CCC(N)=O)C(=O)N[C@H](CCC(N)=O)C(=O)NC(C)(C)C(=O)NC(C)(C)C(=O)N[C@@H](CCC(N)=O)C(=O)N[C@H](CC(C)C)C(=O)N[C@H](CO)CC(C)C`, the growth is -77.5% (active) and 1.34% (active) in the experiment with SR leukemia; -67.5% (active) and -26% (active) with RPMI-8226 leukemia; -86.4% (active) and -49.5% (active) with OVCAR-8 ovarian; -97.7% (active) and -82.4% (active) in the experiment on OVCAR-5 ovarian; -20.8% (active) and 50.4% (inactive) with OVCAR-4 ovarian; -70.9% (active) and 19.4% (inactive) with SK-OV-3 ovarian. Besides, the growth was -87% (active) and 5.72% (active) in the experiment with IGROV1 ovarian; -23.8% (active) in the experiment with OVCAR-3 ovarian; -71.3% (active) and -59% (active) in the experiment with HS 578T breast; -83% (active) and 0.971% (active) in the experiment on NCI/ADR-RES ovarian.
Turning to `O=C(/C=C/Nc1ccc(S(=O)(=O)Nc2ncccn2)cc1)c1ccc(N=Cc2c(O)[nH]c3ccccc23)cc1`, the growth with SR leukemia was 82.1% (inactive); in the experiment on RPMI-8226 leukemia, 86.4% (inactive); with OVCAR-8 ovarian, 101% (inactive); in the experiment on OVCAR-5 ovarian, 115% (inactive); in the experiment on OVCAR-4 ovarian, 106% (inactive); with SK-OV-3 ovarian, 109% (inactive). Moreover, the growth in the experiment on IGROV1 ovarian was 118% (inactive); in the experiment on OVCAR-3 ovarian, 137% (inactive); in the experiment with HS 578T breast it was 105% (inactive); with NCI/ADR-RES ovarian it was 110% (inactive).
In the case of `NC1=NC2(CCCC2)N(c2ccc(S(=O)(=O)Nc3nccs3)cc2)C(N)=N1`, the growth with SR leukemia was 98.2% (inactive); in the experiment on RPMI-8226 leukemia, 94.1% (inactive); in the experiment on OVCAR-8 ovarian, 105% (inactive); with OVCAR-5 ovarian, 101% (inactive); in the experiment with OVCAR-4 ovarian, 110% (inactive); with SK-OV-3 ovarian it was 114% (inactive). The growth is 103% (inactive) in the experiment with IGROV1 ovarian, 116% (inactive) with OVCAR-3 ovarian, 109% (inactive) in the experiment with HS 578T breast and 100% (inactive) with NCI/ADR-RES ovarian.
Take `Clc1cccc(/C=N/Nc2nc(N/N=C/c3cccc(Cl)c3)nc(N3CCCCC3)n2)c1`: the growth in the experiment with SR leukemia is 74.6% (inactive); in the experiment with RPMI-8226 leukemia it was 72.4% (inactive); with OVCAR-8 ovarian it was 89.2% (inactive); with OVCAR-5 ovarian, 110% (inactive); with OVCAR-4 ovarian it was 90.2% (inactive); with SK-OV-3 ovarian it was 109% (inactive). For the same compound, the growth with IGROV1 ovarian was 105% (inactive); in the experiment on OVCAR-3 ovarian, 91.4% (inactive); in the experiment with HS 578T breast, 105% (inactive); in the experiment with NCI/ADR-RES ovarian, 95.2% (inactive).
With `COc1ccc(CC(C)=C(c2ccc(OCCN3CCCC3)cc2)c2ccc(OCCN3CCCC3)cc2)cc1`, the growth was -34% (active) with SR leukemia; -21.7% (active) in the experiment on RPMI-8226 leukemia; -81.6% (active) in the experiment with OVCAR-8 ovarian; -91.1% (active) in the experiment with OVCAR-5 ovarian; -86.9% (active) in the experiment with OVCAR-4 ovarian; -88% (active) in the experiment on SK-OV-3 ovarian. Further, the growth is -76.5% (active) with IGROV1 ovarian, -81% (active) with OVCAR-3 ovarian, -47.3% (active) in the experiment on HS 578T breast and -80.5% (active) in the experiment with NCI/ADR-RES ovarian.
As to `CSc1ccc(/C(=N/N=C(N)N)c2ccc(F)cc2)cc1`, the growth in the experiment on SR leukemia was -13.8% (active); with RPMI-8226 leukemia, 5.69% (active); in the experiment on OVCAR-8 ovarian, 11.9% (inactive); with OVCAR-5 ovarian, 43.9% (inactive); with OVCAR-4 ovarian, 57% (inactive); in the experiment with SK-OV-3 ovarian, 45.3% (inactive). The growth was 39.9% (inactive) in the experiment with IGROV1 ovarian, 27.5% (inactive) with OVCAR-3 ovarian, -1.22% (active) in the experiment with HS 578T breast and 4.1% (active) with NCI/ADR-RES ovarian.
As for `CCOC(=O)c1c(NC(=O)c2ccc(C(F)(F)F)cc2)sc2c(CN3CCN(C)CC3)c(O)ccc12`, the growth in the experiment on SR leukemia is -56.9% (active); with RPMI-8226 leukemia it was -42% (active); with OVCAR-8 ovarian, -56.2% (active); with OVCAR-5 ovarian it was -52.6% (active); with OVCAR-4 ovarian, -53.8% (active); in the experiment on SK-OV-3 ovarian, -4.72% (active). In addition, the growth is -82.7% (active) with IGROV1 ovarian, -68.9% (active) in the experiment with OVCAR-3 ovarian, -17.8% (active) in the experiment on HS 578T breast and -63.2% (active) in the experiment with NCI/ADR-RES ovarian.
Take `COc1ccccc1Cn1cc(C#N)c(N)c1C(=O)c1ccc(Br)cc1`: the growth was 112% (inactive) in the experiment with SR leukemia; 93.7% (inactive) with RPMI-8226 leukemia; 98.3% (inactive) in the experiment on OVCAR-8 ovarian; 104% (inactive) with OVCAR-5 ovarian; 73.8% (inactive) with OVCAR-4 ovarian; 107% (inactive) with SK-OV-3 ovarian. Also, the growth with IGROV1 ovarian is 91.6% (inactive); in the experiment on OVCAR-3 ovarian, 104% (inactive); with HS 578T breast it was 94.4% (inactive); in the experiment on NCI/ADR-RES ovarian, 93.6% (inactive).
